According to PubChem BioAssay AID1159580 (chemical genetic matrix, 2015):
The campaign covered roughly 5,500 compounds. About 2,000 (36%) were called active. Another 18% or so got no clear call; they are omitted. Rule as the data show it: active = normalized growth mostly below about 0.91 (no sharp cut-off); inconclusive = no clear call, values can overlap the other calls; inactive = mostly above about 0.92. The list shows a part of the results.

Assay: chemical genetic growth profiling, strain panel (AID 1159580);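 also: tested at 20 µM; growth read once vehicle control cultures reached saturation at 30 °C; 1 = growth at the plate median or of vehicle wells; lower values mean less growth of the strain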
Settings: S. cerevisiae deletion strains, growth OD
[1] = locus YAL013W, strain DEP1, stronger effect = lower value
[2] = locus YBR229C, strain ROT2, stronger effect = lower value
[3] = locus YDL101C, strain DUN1, stronger effect = lower value
[4] = locus YDR150W, strain NUM1, stronger effect = lower value
[5] = locus YEL061C, strain CIN8, stronger effect = lower value
[6] = locus YGR078C, strain PAC10, stronger effect = lower value
[7] = locus YGR229C, strain SMI1, stronger effect = lower value
[8] = locus YHR030C, strain SLT2, stronger effect = lower value
[9] = locus YJR043C, strain POL32, stronger effect = lower value
[10] = locus YLR039C, strain RIC1, stronger effect = lower value
[11] = locus YLR262C, strain YPT6, stronger effect = lower value
[12] = locus YNL153C, strain GIM3, stronger effect = lower value
[13] = locus YPL055C, strain LGE1, stronger effect = lower value
[14] = locus YPL241C, strain CIN2, stronger effect = lower value

Measured: normalized growth

O=c1cc(CO)occ1O
inactive: [1] 1.02 | locus YBR021W, strain FUR4, stronger effect = lower value 1 | [2] 1 | locus YCL029C, strain bik1, stronger effect = lower value 1.02 | locus YDL035C, strain GPR1, stronger effect = lower value 1.03 | locus YDL074C, strain BRE1, stronger effect = lower value 1.03 | [3] 1 | locus YDL134C, strain PPH21, stronger effect = lower value 1.01 | locus YDL185W, strain tfp1, stronger effect = lower value 1.03 | locus YDL192W, strain arf1, stronger effect = lower value 1.02 | locus YDR101C, strain arx1, stronger effect = lower value 1.03 | [4] 1.01 | locus YDR162C, strain NBP2, stronger effect = lower value 1.04 | locus YDR318W, strain mcm21, stronger effect = lower value 1.02 | locus YDR388W, stronger effect = lower value 1.02 | locus YDR502C, strain sam2, stronger effect = lower value 1.03 | [5] 1 | locus YER110C, stronger effect = lower value 1.04 | locus YER155C, strain BEM2, stronger effect = lower value 1 | locus YER167W, strain BCK2, stronger effect = lower value 1.01 | locus YGL078C, strain dbp3, stronger effect = lower value 1.03 | locus YGL086W, strain mad1, stronger effect = lower value 1 | locus YGL248W, strain PDE1, stronger effect = lower value 1 | [6] 1.01 | locus YGR135W, strain pre9, stronger effect = lower value 1.05 | [7] 1.01 | locus YGR252W, strain gcn5, stronger effect = lower value 1.05 | [8] 1 | locus YHR079C, strain IRE1 (second series), stronger effect = lower value 1.03 | locus YHR094C, strain hxt1, stronger effect = lower value 1.02 | locus YHR129C, strain ARP1, stronger effect = lower value 1.01 | locus YHR200W, strain rpn10, stronger effect = lower value 1.03 | locus YIL066C, strain RNR3, stronger effect = lower value 1.01 | locus YIL073C, strain SPO22, stronger effect = lower value 1.15 | locus YIL125W, strain kgd1, stronger effect = lower value 1.02 | locus YIR030C, strain dcg1, stronger effect = lower value 1.02 | locus YJL095W, strain BCK1, stronger effect = lower value 1.02 | locus YJL134W, strain LCB3, stronger effect = lower value 1.01 | locus YJL168C, strain set2, stronger effect = lower value 1.04 | locus YJL187C, strain SWE1 (second series), stronger effect = lower value 1.01 | [9] 1.02 | locus YKL009W, strain mrt4, stronger effect = lower value 1.03 | locus YKL068W, stronger effect = lower value 1.01 | locus YKL085W, strain MDH1 (second series), stronger effect = lower value 1.01 | locus YKL085W, strain MDH1, stronger effect = lower value 1.01 | locus YKR001C, strain vps1, stronger effect = lower value 1.03 | [10] 1.04 | locus YLR058C, strain SHM2, stronger effect = lower value 1 | locus YLR102C, strain apc9, stronger effect = lower value 1.02 | [11] 1.08 | locus YLR268W, strain sec22, stronger effect = lower value 1.02 | locus YLR330W, strain CHS5, stronger effect = lower value 1 | locus YLR342W, strain FKS1 (second series), stronger effect = lower value 1.04 | locus YLR371W, strain rom2, stronger effect = lower value 1.04 | locus YLR418C, strain cdc73, stronger effect = lower value 1.06 | locus YML016C, strain PPZ1, stronger effect = lower value 1 | locus YML032C, strain rad52, stronger effect = lower value 1.04 | locus YML124C, strain tub3, stronger effect = lower value 1.02 | locus YMR078C, strain ctf18, stronger effect = lower value 1.03 | locus YMR223W, strain ubp8, stronger effect = lower value 1.06 | locus YMR307W, strain GAS1, stronger effect = lower value 1.07 | locus YNL067W, strain RPL9B, stronger effect = lower value 1.03 | [12] 1.01 | locus YNL233W, strain BNI4, stronger effect = lower value 1.01 | locus YNL250W, strain rad50, stronger effect = lower value 1.05 | locus YNL271C, strain bni1, stronger effect = lower value 1.02 | locus YNL298W, strain CLA4, stronger effect = lower value 1.04 | locus YNL307C, strain MCK1, stronger effect = lower value 1.03 | locus YNR052C, strain pop2, stronger effect = lower value 1.01 | locus YOL012C, strain htz1 1.34 | locus YOL147C, strain pex11, stronger effect = lower value 1.03 | locus YOR061W, strain CKA2, stronger effect = lower value 1.01 | locus YOR069W, strain VPS5, stronger effect = lower value 1 | locus YOR136W, strain idh2, stronger effect = lower value 1.02 | locus YOR144C, strain elg1, stronger effect = lower value 1.03 | locus YOR184W, strain ser1, stronger effect = lower value 1.04 | locus YOR316C, strain cot1, stronger effect = lower value 1.01 | [13] 1.02 | [14] 1.01 | locus YPR119W, strain clb2, stronger effect = lower value 1.03 | locus YPR141C, strain kar3, stronger effect = lower value 1.01 | locus YPR163C, strain tif3, stronger effect = lower value 1.04 | locus YPR167C, strain met16, stronger effect = lower value 1.02 | strain wtn01, stronger effect = lower value 1.01

CCOC(=O)NC(=O)c1cn(Cc2cccs2)c(=O)[nH]c1=O
inactive: [1] 0.999 | [2] 1.02 | [3] 1 | [4] 1.02 | [5] 0.996 | [6] 0.993 | [7] 0.998 | [8] 1 | locus YHR087W, strain rtc3, stronger effect = lower value 1.01 | locus YJL187C, strain SWE1, stronger effect = lower value 1.01 | [9] 0.988 | locus YJR075W, strain HOC1, stronger effect = lower value 1.01 | [10] 1.01 | locus YLR058C, strain SHM2 (second series), stronger effect = lower value 1.01 | locus YLR085C, strain ARP6, stronger effect = lower value 1.03 | [11] 0.999 | locus YML094W, strain GIM5, stronger effect = lower value 1.01 | locus YMR219W, strain ESC1, stronger effect = lower value 1.01 | locus YMR263W, strain SAP30, stronger effect = lower value 1.01 | locus YNL128W, strain TEP1, stronger effect = lower value 0.984 | [12] 0.983 | locus YNL298W, strain CLA4 (second series), stronger effect = lower value 1.02 | locus YNL322C, strain KRE1, stronger effect = lower value 1 | locus YNR030W, strain Alg12, stronger effect = lower value 1.01 | locus YOL006C, strain TOP1, stronger effect = lower value 0.997 | [13] 1.06 | [14] 1.02 | locus YPR135W, strain CTF4, stronger effect = lower value 0.96
